In PubChem BioAssay (NCI):
This is part of a sample that, as a whole, favours compounds with a hit. Of some 79,000 tested, about 15% had one in any assay. Active and inactive are the calls of the source. Rule as the data show it: active = growth inhibition above about 70%; inactive = the rest.

Legend:
[1] = NCI Yeast Anticancer Drug Screen. Data for the rad52 strain (AID 147);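 also: 0% = growth of vehicle-treated control cultures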; settings: S. cerevisiae rad52 mutant growth inhibition, active compounds read high
Procedure, shortened: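 Vehicle-treated cultures served as the reference for growth inhibition of compound-exposed yeast bearing a DNA repair mutation.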

[2] = NCI Yeast Anticancer Drug Screen. Data for the wt1 strain (AID 149);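 also: 0% = growth of vehicle-treated wt1 cultures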; settings: S. cerevisiae wt1 strain (SPY 50644) growth inhibition, active compounds read high
Procedure, shortened: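 Each compound is tested on wt1 yeast and the loss of growth versus vehicle gives the inhibition value.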

[3] = NCI Yeast Anticancer Drug Screen. Data for the rad50EPP+ strain (AID 151);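 also: 0% = growth of vehicle-treated control cultures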; settings: S. cerevisiae rad50 mutant strain, active compounds read high
Procedure, shortened: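 In this screen, rad50EPP+ yeast were exposed to compounds. Growth inhibition was scored against vehicle-treated controls.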

[4] = NCI Yeast Anticancer Drug Screen. Data for the mgt1 strain (AID 153); settings: S. cerevisiae mgt1 mutant growth inhibition, active compounds read high
Procedure, shortened: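 mgt1 strain exposed; growth vs vehicle control recorded as inhibition.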

[5] = NCI Yeast Anticancer Drug Screen. Data for the rad50 strain (AID 155);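 also: 0% = growth of vehicle-only cultures of the same strain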; settings: S. cerevisiae rad50 strain growth inhibition, active compounds read high
Procedure, shortened: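 Vehicle-treated cultures provide the reference for the growth inhibition reported for compound-exposed, repair-deficient yeast.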

[6] = NCI Yeast Anticancer Drug Screen. Data for the mec2-1 strain (AID 157); settings: S. cerevisiae mec2-1 strain, active compounds read high
Procedure, shortened: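 Vehicle-treated cultures served as reference for growth inhibition of compound-exposed mec2-1 yeast.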

[7] = NCI Yeast Anticancer Drug Screen. Data for the rad14 strain (AID 159);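 also: 0% = growth of vehicle-treated control cultures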; settings: S. cerevisiae rad14 strain growth inhibition, active compounds read high
Procedure, shortened: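 Inhibition of growth is reported for a repair-deficient yeast mutant following compound treatment, calculated relative to cultures that received vehicle.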

[8] = NCI Yeast Anticancer Drug Screen. Data for the sgs1 mgt1 strain (AID 161);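 also: 0% = growth of cultures given vehicle only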; settings: S. cerevisiae sgs1 mgt1 strain, active compounds read high
Procedure, shortened: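 Genetically altered yeast, compound exposure, growth inhibition relative to vehicle.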

[9] = NCI Yeast Anticancer Drug Screen. Data for the CLN2oe strain (AID 163);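 also: 0% = growth of vehicle-only control cultures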; settings: S. cerevisiae CLN2oe strain, active compounds read high
Procedure, shortened: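 Inhibition relative to vehicle-treated yeast is reported. Cells: strain with genetic alteration in cell-cycle control, grown with compound.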

[10] = NCI Yeast Anticancer Drug Screen. Data for the cln2 rad14 strain (AID 165);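 also: 0% = growth equal to vehicle treated cultures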; settings: S. cerevisiae cln2 rad14 strain, active compounds read high
Procedure, shortened: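 Each compound was tested on cln2 rad14 yeast. Inhibition of growth was calculated against vehicle-exposed controls.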

[11] = NCI Yeast Anticancer Drug Screen. Data for the bub3 strain (AID 167); settings: S. cerevisiae bub3 mutant strain, active compounds read high
Procedure, shortened: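 Mutant yeast screening strain plus compound; vehicle-treated cultures serve as the 0% inhibition reference.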

[12] = NCI Yeast Anticancer Drug Screen. Data for the wt2 strain (AID 169); settings: S. cerevisiae wt2 strain growth inhibition, active compounds read high
Procedure, shortened: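 Inhibition of yeast growth was determined after compound treatment, normalised to controls receiving only vehicle.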

[13] = NCI Yeast Anticancer Drug Screen. Data for the mlh1 strain (AID 171);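 also: 0% = growth of vehicle-treated control cultures of the same strain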; settings: S. cerevisiae mlh1 strain growth inhibition, active compounds read high
Procedure, shortened: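 Vehicle-normalised growth inhibition of a repair- or checkpoint-altered yeast strain following compound treatment.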

[14] = NCI Yeast Anticancer Drug Screen. Data for the sgs1 strain (AID 173);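 also: 0% = growth of vehicle-only control cultures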; settings: S. cerevisiae sgs1 mutant, active compounds read high
Procedure, shortened: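 Screen format: yeast with repair or checkpoint alterations, compound exposure, growth read relative to vehicle.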

[15] = NCI Yeast Anticancer Drug Screen. Data for the mlh1 rad18 strain (AID 175); settings: S. cerevisiae mlh1 rad18 strain growth inhibition, active compounds read high
Procedure, shortened: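 Vehicle-treated cultures served as the reference for growth inhibition in a yeast strain carrying DNA damage repair alterations exposed to each compound.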

[16] = NCI Yeast Anticancer Drug Screen. Data for the rad18 strain (AID 177); settings: S. cerevisiae rad18 mutant growth inhibition, active compounds read high
Procedure, shortened: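 Test articles were incubated with altered yeast defective in DNA damage repair. Results are given as inhibition of growth versus vehicle.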

[17] = at 5.0 µM (retest, dose inferred, filed as 0.5)
[18] = at 50.0 µM (retest, dose inferred, filed as 5.0)

Measured: growth inhibition

Cn1c(=O)c2ccccc2c2ccccc21
inactive: [1]; at 1.2 µM -2% | [1]; at 3.7 µM 9% | [1]; at 11.0 µM 32% | [2]; at 1.2 µM -5% | [2]; at 3.7 µM -8% | [2]; at 11.0 µM -10% | [2]; at 33.0 µM 11% | [2]; at 100.0 µM 21% | [3]; at 1.2 µM 0% | [3]; at 3.7 µM 19% | [3]; at 11.0 µM 52% | [4]; at 1.2 µM -1% | [4]; at 3.7 µM -3% | [4]; at 11.0 µM -1% | [4]; at 33.0 µM 35% | [4]; at 100.0 µM 51% | [5]; at 1.2 µM -3% | [5]; at 3.7 µM 4% | [5]; [17] -132% | [5]; at 11.0 µM 41% | [6]; at 1.2 µM 0% | [6]; at 3.7 µM 0% | [6]; [17] -45% | [6]; at 11.0 µM 11% | [6]; at 33.0 µM 26% | [6]; [18] 5% | [6]; at 100.0 µM 52% | [7]; at 1.2 µM 0% | [7]; at 3.7 µM 2% | [7]; at 11.0 µM 15% | [7]; at 33.0 µM 39% | [7]; at 100.0 µM 63% | [8]; [17] -64% | [8]; [18] 35% | [9]; at 1.2 µM 1% | [9]; at 3.7 µM 0% | [9]; at 11.0 µM 7% | [9]; at 33.0 µM 22% | [9]; at 100.0 µM 51% | [10]; [17] -54% | [10]; [18] -6% | [11]; at 1.2 µM -5% | [11]; at 3.7 µM -2% | [11]; [17] -69% | [11]; at 11.0 µM 5% | [11]; at 33.0 µM 29% | [11]; [18] 5% | [11]; at 100.0 µM 51% | [12]; at 1.2 µM -1% | [12]; at 3.7 µM -1% | [12]; at 11.0 µM -2% | [12]; at 33.0 µM 21% | [12]; at 100.0 µM 50% | [13]; at 1.2 µM 8% | [13]; at 3.7 µM -5% | [13]; at 11.0 µM 4% | [13]; at 33.0 µM 46% | [13]; at 100.0 µM 59% | [14]; at 1.2 µM -2% | [14]; at 3.7 µM -1% | [14]; at 11.0 µM -2% | [14]; at 33.0 µM 43% | [14]; at 100.0 µM 66% | [15]; [17] -114% | [15]; [18] 36% | [16]; at 1.2 µM 2% | [16]; at 3.7 µM 5% | [16]; at 11.0 µM 31%
active: [1]; at 33.0 µM 88% | [1]; at 100.0 µM 96% | [3]; at 33.0 µM 87% | [3]; at 100.0 µM 91% | [5]; at 33.0 µM 91% | [5]; [18] 84% | [5]; at 50.0 µM 97% | [5]; at 100.0 µM 94% | [6]; at 50.0 µM 75.1% | [8]; at 50.0 µM 84.9% | [10]; at 50.0 µM 70.5% | [11]; at 50.0 µM 85.8% | [15]; at 50.0 µM 96.3% | [16]; at 33.0 µM 83% | [16]; at 100.0 µM 91%
